# SNCA expr inhib – inhibitors of alpha-synuclein (SNCA) gene expression; Potency, µM (titrated, usually from 57.2 µM), for the others: at the highest dose activity change, negative = inhibition, hits mostly inhibitors; HEK-293 SNCA-luciferase knock-in, luminescence, 24 h; hit rate 0.17% among 140,000;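 note: potency is the fitted concentration of half-maximal effect; plate controls were DMSO cells for no effect and cell-free wells for full effect; nearly all actives have a fitted effect of over 45% in size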
# IP6K1 inh – blocks human inositol hexakisphosphate kinase 1; IP6K1 kinase, ADP-Glo luminescence, 2 h; active compounds read low; activity change, % (series mostly up to about 58 µM); Q92551; hit rate 0.81% among 140,000; AID 1645851; in the data active = activity change below about -25%; note: % is set by controls: 0 for no effect and ±100 for the full control effect
#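 ADP-Glo luminescence measures ADP made by human IP6K1 during a 2 h RT reaction with ATP/IP6 (mix at 1.3 mM/130 uM); top library doses 57.5 and 19.1 uM final.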
# SNCA viab count – reduces viability of HEK-293 SNCA reporter cells. Potency, µM (series often up to 57.1 µM), for the others: at the highest dose activity change, negative = cytotoxicity, most hits filed as cytotoxic. hit rate 0.12% among 150,000. HEK-293-SNCA-luc viability, GF-AFC fluorescence, 24 h;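 note: potency is the fitted concentration of half-maximal effect; 0% = DMSO-treated cells and -100% = medium-only wells without cells; nearly all actives have a fitted effect of over 30% in size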
#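 HEK-293-SNCA-luc cells (1500/well) plated 24 h, then exposed 24 h to a dilution series; GF-AFC added 30 min at 37C, fluorescence 405/540 nm; normalised to medium-only and DMSO wells, Hill fit.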
# KDM5B inhibitor – blocks human KDM5B histone demethylase activity; AID 1347165; Q9UGL1; KDM5B demethylase, FDH-coupled NADH fluorescence (FDH is formaldehyde dehydrogenase); Potency, µM (top dose mostly 57.7 µM), actives largely listed as inhibitors; hit rate 2.6% among 220,000; note: potency is the fitted concentration of half-maximal effect; 0% is about no effect; nearly all actives have a fitted effect of over 70% in size
# Target sequence (Q9UGL1 whole entry, looked up): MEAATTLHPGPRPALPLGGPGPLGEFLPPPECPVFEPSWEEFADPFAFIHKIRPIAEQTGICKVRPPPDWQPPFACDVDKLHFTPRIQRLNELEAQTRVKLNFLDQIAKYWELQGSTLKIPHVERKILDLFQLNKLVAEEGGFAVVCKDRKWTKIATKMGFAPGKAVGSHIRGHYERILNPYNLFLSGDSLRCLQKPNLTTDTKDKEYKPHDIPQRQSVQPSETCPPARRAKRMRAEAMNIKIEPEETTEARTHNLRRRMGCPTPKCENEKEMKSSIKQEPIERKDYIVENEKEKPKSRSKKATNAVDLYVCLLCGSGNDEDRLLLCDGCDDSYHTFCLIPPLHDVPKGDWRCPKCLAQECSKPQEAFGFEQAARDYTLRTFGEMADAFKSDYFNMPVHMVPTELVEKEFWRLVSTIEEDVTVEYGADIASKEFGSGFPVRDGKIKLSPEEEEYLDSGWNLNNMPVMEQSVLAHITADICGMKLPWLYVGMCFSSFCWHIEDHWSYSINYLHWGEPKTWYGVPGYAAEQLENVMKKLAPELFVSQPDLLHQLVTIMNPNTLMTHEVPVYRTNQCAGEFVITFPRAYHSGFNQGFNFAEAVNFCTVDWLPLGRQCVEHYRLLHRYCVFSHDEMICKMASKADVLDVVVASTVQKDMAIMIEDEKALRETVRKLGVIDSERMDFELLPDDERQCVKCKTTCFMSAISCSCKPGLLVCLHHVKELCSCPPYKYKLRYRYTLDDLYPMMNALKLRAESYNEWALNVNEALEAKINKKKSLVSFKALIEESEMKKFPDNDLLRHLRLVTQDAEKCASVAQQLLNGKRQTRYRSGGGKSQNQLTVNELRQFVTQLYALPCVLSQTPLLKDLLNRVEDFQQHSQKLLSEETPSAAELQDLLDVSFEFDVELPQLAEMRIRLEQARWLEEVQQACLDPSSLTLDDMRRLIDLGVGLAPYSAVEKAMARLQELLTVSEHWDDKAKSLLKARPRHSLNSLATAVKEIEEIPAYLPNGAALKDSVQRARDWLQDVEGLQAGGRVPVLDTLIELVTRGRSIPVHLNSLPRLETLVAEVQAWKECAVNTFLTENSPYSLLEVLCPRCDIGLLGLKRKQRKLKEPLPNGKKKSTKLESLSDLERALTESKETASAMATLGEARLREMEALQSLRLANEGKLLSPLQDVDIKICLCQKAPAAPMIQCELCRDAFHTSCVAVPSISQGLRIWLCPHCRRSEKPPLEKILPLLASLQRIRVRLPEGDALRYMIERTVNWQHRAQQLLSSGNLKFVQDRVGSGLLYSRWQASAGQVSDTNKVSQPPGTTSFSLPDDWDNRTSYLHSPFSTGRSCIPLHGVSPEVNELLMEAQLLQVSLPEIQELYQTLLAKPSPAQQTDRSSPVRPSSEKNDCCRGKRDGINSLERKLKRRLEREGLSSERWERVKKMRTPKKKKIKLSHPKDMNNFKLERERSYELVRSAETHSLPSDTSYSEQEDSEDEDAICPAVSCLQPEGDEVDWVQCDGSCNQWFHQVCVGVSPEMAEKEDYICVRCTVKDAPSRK
#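 Measured: NADH fluorescence change, 30 min, RT. System: KDM5BΔAP 200 nM final, H3K4me3 peptide, α-KG, Fe(II), ascorbate, NAD⁺ plus FDH, pH 7.5 HEPES. Compounds: titrated, 10 min pre-incubation with enzyme.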
# * marks the source's active call; other numbers are inactive results; i = inactive; u = inconclusive; x = not tested or not shown; [ ] = dose if it differs, or a comment. Compounds with a hit are over-represented: about 2.8% of the library has one in this group of screens. Unless noted, calls come from the whole dose curve; as a rule, active = well fitted curve in the direction sought with a large enough effect; inconclusive = small, poorly fitted or top-dose-only effect, or another doubt; inactive = no such curve, though single readings can be large; an effect the other way counts as inactive or inconclusive.
SMILES,SNCA expr inhib,IP6K1 inh,SNCA viab count,KDM5B inhibitor
C[S+](=O)([O-])c1ccc(-c2nc(C(=O)NCc3ccc(F)cc3)n3ccncc23)cc1,-2.7%,-13.9,14.4%,i
O=c1ncn(Cc2ccccc2)c2ccc(-c3ccc(F)cc3)nc12,52.3%[87.6 µM],13.2,10.1%[87.6 µM],35.5µM*
CCN1CCN(CCNC(=O)c2cccc3c2CCN3C(=O)Nc2ccc(C)cc2)CC1,12.6µM*,6.3,-6.6%,i
CC(C)N1CCN(c2ccc3nnc(C4CCC4)n3n2)CC1,-12.2%,5.5,-1.3%,28.2µM*
CC[C@H]1CN2CCc3cc(OC)c(OC)cc3[C@H]2C[C@@H]1C[C@@H]1NCCc2cc(OC)c(OC)cc21,0.607µM*,x,u,x
O=[N+]([O-])c1c(Nc2cccc(Cl)n2)ccc2nonc12,x,x,x,i
COc1ccc(NC(=O)N2CCc3c(C(=O)Nc4ccc5c(c4)OCO5)cccc32)cc1,7.94µM*,-5.8,17.9%,22.4µM*
CC(SCc1ccccc1)C(=O)NCc1ccco1 (stereo not drawn),x,x,x,i
Cc1ccc(NC(=O)c2cc3n(n2)CC(c2ccc(Cl)cc2)OC3)c(Cl)c1 (stereo not drawn),35.8%,26.2,7.0%,17.8µM*
COC(=O)c1cc(-c2ccccn2)nc2ccccc12,x,x,x,i
CC(C)c1nn(-c2c(Cl)cccc2Cl)c2nc(Cc3ccc(OCCO)cc3)[nH]c(=O)c12,0.192µM*,17.6,u,x
CC(C)NC(=O)N[C@H]1C[C@H]2C(=O)NC[C@@H](CCC(=O)N3CCN(c4ccccc4)CC3)N2C1,26.2%,6.5,-0.1%,u
Cc1ccc(CN2CCCCCCNC(=O)CC2c2ccccc2)s1 (stereo not drawn),4.0%,2.2,-2.5%,i
Cc1nnc(NC2CC(c3cc(=O)[nH]c(C4CC4)n3)C2)c2ccccc12 (stereo not drawn),5.2%,8.4,-5.0%,i
CN(C)CCNC(=O)c1nc2nc(-c3ccccc3)c(-c3ccncc3)cc2n1C,7.3%[87.6 µM],13.2,-3.0%[87.6 µM],22.4µM*
COc1cccc(-n2nc(C(=O)Nc3cc(OC)c(OC)c(OC)c3)c3ccccc3c2=O)c1,x,x,x,i
COc1ccc(OC)c(NC(=O)CSc2c3c(nc4ccccc24)CCCC3)c1,22.4µM*,-13.2,u,i
CN(C)C[C@@H]1CN(c2ncccn2)C[C@H]1NC(=O)c1ccccc1F,9.6%,7.2,-3.7%,28.2µM*
Cc1ccccc1Cn1cc(-c2ccncc2)cc1C(=O)NC(C)c1ccccn1 (stereo not drawn),2.5%,2.2,-11.5%,31.6µM*
O=C(Cc1ccccc1F)N1CCC2(CC1)CN(c1ccncn1)CC2CO (stereo not drawn),-19.9%,40.7,-1.1%[12.5 µM],i
CC(C)Nc1nc(-c2ccc3c(c2)CCCN3S(C)(=O)=O)cs1,x,x,x,i
CN(C)C[C@@H]1CN(c2ncccn2)C[C@H]1NC(=O)c1ccccc1C(F)(F)F,-11.0%,21.4,2.3%,22.4µM*
N#Cc1ccccc1CN1CCSc2ccccc21,x,x,x,i
CN1CCOc2c(C(=O)NCc3cccnc3)cc(-c3ccc(N4CCOCC4)cc3)cc21,-24.0%,-11.1,4.9%,u
Cc1ccc(C)c(C(=O)N[C@@H]2CN(c3ncccn3)C[C@H]2CN(C)C)c1,-1.1%,24.2,-2.1%,22.4µM*
SMILES,SNCA expr inhib,IP6K1 inh,SNCA viab count,KDM5B inhibitor
Cc1noc(C)c1-c1cc2cc(CO)oc2c(-c2cccc(OC(C)C)c2)n1,-0.4%[87.6 µM],-16.6,-12.8%[87.6 µM],25.1µM*
C=CC(=O)Nc1cccc(Nc2nc(Nc3ccc(NC4CN(CCF)C4)cc3OC)ncc2C(F)(F)F)c1,x,-5.9,4.74µM*,x
O=C(c1ccccc1)N1CCn2c(nn(-c3ccc(C(F)(F)F)cc3)c2=O)C1,-8.1%,6.6,7.6%,u
O=C(C1CCN(c2nccc(Nc3ccccc3Cl)n2)CC1)N1CCC(c2ccccc2)CC1,u,1.8,-7.7%,x
COc1ccc2nc([C@H]3CCN(C4CCCCC4)C3)[nH]c2c1,-0.7%[87.6 µM],2.4,-7.0%[87.6 µM],28.2µM*
Cc1cn2nc(C(=O)N3CCOCC3)cc2c(N(C)Cc2ccccc2)n1,-18.0%,-0.4,-1.7%,u
CN1CCC2(C1)CN(Cc1ccccc1)c1ccc(C(=O)NCC3CC3)cc12 (stereo not drawn),29.9%[87.6 µM],0.7,9.3%[87.6 µM],35.5µM*
O=C(Nc1ccc2ncnc(N3CCCC3)c2c1)c1cccc(Br)c1,-22.9%,11.6,-13.9%,31.6µM*
COc1ccc(Cc2cnc(NC(=O)c3cc(=O)c4cc(C)ccc4o3)s2)cc1,x,x,x,i
CNC(=O)CCn1ncc2cc(OCc3ccccc3-c3ccccc3F)ccc21,-17.2%[87.6 µM],-3.9,-10.8%[87.6 µM],i
O=C(c1ccc2nc(-c3ccccn3)oc2c1)N1CCCCC1,u,-6.6,4.0%[87.6 µM],x
O=C(Nc1onc2c1CCCC2)c1cccc(Cl)c1,x,x,x,i
COc1cc(-n2cnc3cc(-c4ccc(Cl)cc4)sc3c2=O)ccc1OCCN1CCCC1,x,19.1,11.9µM*,x
O=C(Cc1ccc(Cl)cc1)N1CCCN(c2cc(-c3ccccc3)[nH]n2)CC1,-25.8%,14.5,-10.1%,u
CN1Cc2c(cc(N3CCOCC3)nc2-c2cccc(C(F)(F)F)c2)C1=O,4.8%[87.6 µM],11.1,8.5%[87.6 µM],i
CCn1c2ccccc2c2cc(CN3CCN(Cc4ccc(Br)cc4)CC3)ccc21,-10.6%,-58.0*,14.5%,u
CCCC(=O)N1Cc2ccccc2CC2(CCCCN2CC)C1 (stereo not drawn),1.6%,-18.3,-7.3%,56.2µM*
O=C(NC1CC1)C(NCc1cccc(C(F)(F)F)c1)c1ccc(F)cc1 (stereo not drawn),x,x,x,i
CC(SC(C)c1c(F)cccc1F)C(=O)NC(N)=O (stereo not drawn),x,x,x,i
Oc1ccc(-c2nc(C3CC3)nc3c2CN(Cc2ccc(OC(F)(F)F)cc2)CC3)cc1,8.6%,5.7,5.6%,i
CN(C)CCCOCC1(C)COc2ccc(C(=O)Nc3cccc(Cl)c3)cc2N1 (stereo not drawn),63.8%[87.6 µM],-1.4,1.8%[87.6 µM],31.6µM*
NCCCN1C(=O)CC[C@H]2CN(C(=O)c3coc4ccccc34)CC[C@H]21,-12.1%,-8.3,3.2%,i
Cc1ccc(CS(=O)(=O)c2ncc(Cl)c(C(=O)Nc3nnc(C(C)C)s3)n2)cc1,u,-11.4,25.1µM*,i
O=Cc1ccc(-c2cccc(O)c2)cc1,-24.1%[87.6 µM],-18.2,4.2%[87.6 µM],12.6µM*
CCOc1ccccc1CN1CCC([C@@H]2CNC[C@H]2CO)CC1,25.1µM*,18.3,7.6%[12.5 µM],i
SMILES,SNCA expr inhib,IP6K1 inh,SNCA viab count,KDM5B inhibitor
NC(=O)C1CCN(c2cc(-c3noc([C@@H]4CCCN4Cc4ccncc4)n3)ccn2)CC1,6.3%[87.6 µM],7.3,-3.0%[87.6 µM],31.6µM*
CC(=O)N1CCC2(CC1)Oc1ccc(Br)cc1C1CC(c3ccco3)=NN12 (stereo not drawn),x,x,x,i
CN(C)c1cccc(C(=O)NC2CCN(c3cc(-c4ccc(F)cc4)[nH]n3)CC2)c1,233.8%,23.6,9.1%,i
CCN(CC)C(=O)CCc1c(C)nn(-c2cccc(C)c2)c1Oc1ccc(F)cc1F,-13.8%,-3.1,1.1%,i
O=C(Cc1c[nH]c2ncc(-c3ccccc3)cc12)NC1CCOCC1,u,-20.5,-1.3%[87.6 µM],28.2µM*
COc1ccccc1-c1nccc2c(=O)cc(N3CCOCC3)oc12,22.6%[87.6 µM],-10.6,-17.6%[87.6 µM],u
Cc1cc(CNC(=O)c2cc(-c3cccnc3)cc3c2OCCN3C)no1,-7.5%[87.6 µM],-24.2,-12.3%[87.6 µM],u
